In PubChem BioAssay (NCI):
Several values for one entry are separate records, joined by “and”; a condition that tells them apart may be missing. Identical values can stand only once. About 83,000 compounds went through this panel and 20% of them were active in at least one assay; those are over-represented in the sample as a whole.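 The endpoint reported here, percent growth, reads 100 for growth as untreated, 0 for no net growth and -100 for all cells dead.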 Activity calls are given as the source filed them. How the source made its calls: active means growth percent below 10; inactive means the rest.

The compounds below were run on HL-60(TB) leukemia (assay: NCI-60 one-dose screen, 48 h (100 = growth as untreated, 0 = no growth, -100 = all killed)). Conditions: 10 µM unless noted.
With COC(=O)CSC1=C(C)C(=O)C(OC)=C(OC)C1=O the growth was 45.9% (inactive). CCOC(=O)c1ccc(Nc2nc(NN)nc(-c3ccc(F)cc3)c2C#N)cc1 was tested, and the growth was 88% (inactive). With N#C/C(=C/c1ccc([N+](=O)[O-])cc1)c1nnc(NC(=O)c2ccc(-n3c(=O)[nH]c4ccccc4c3=O)cc2)s1 the growth was 99.3% (inactive). In the case of N#Cc1c(-c2ccc(F)cc2)nc(SCc2ccccc2)nc1N1CCNCC1, the growth is reported as -14.7% (active). O=C(COc1ccc(NC(=O)Nc2ccccc2)cc1)N=Nc1c(O)[nH]c2ccc([N+](=O)[O-])cc12 was tested, and the growth was 23.4% (inactive). With COc1cc2c(c(OC)c1OC)C(=O)CC(c1cccc(NC(=O)c3cc([N+](=O)[O-])ccc3Cl)c1)O2 (stereo not given) the growth was 34.1% (inactive). With Oc1ccc(Cl)c(Nc2ncnc3c2cnn3CC(Cl)c2ccc(Br)cc2)c1 (stereo not given) the growth was 80.5% (inactive). For O=C(O)c1ccc(-c2ccc(/C=N/NC(=O)c3[nH]c4ccc(Br)cc4c3-c3ccccc3)s2)cc1, the growth was -5.49% (active). In the case of CCOc1ccccc1NC(=O)N/C(N)=N/c1nc2ccccc2s1, the growth is reported as -23.4% (active). COc1cc(C2CC(c3ccc(S(=O)(=O)NCCNc4nc(Nc5ccc(F)cc5)nc(N(C)C)n4)cc3)=Nc3c(N)nc(N)nc3N2)cc(OC)c1OC (stereo not given) was tested, and the growth was 80.3% (inactive). For Cc1ccc(-c2nc(Nc3ccccc3S(N)(=O)=O)c3ccccc3n2)cc1, the growth was 81.1% (inactive). With Nc1nnc(-c2cncc(Br)c2)c(-c2c[nH]c3ccc(Cl)cc23)n1 the growth was 64.3% (inactive). With CN1CCN(c2ccc(C(=O)/C=C/c3cc(C(F)(F)F)ccc3Cl)cc2)CC1 the growth was -29.3% (active). For O=C(CSc1nnc(-c2ccc(-c3nc4ccccc4[nH]3)cc2)o1)Nc1ccccc1, the growth was 53.5% (inactive). In the case of Fc1ccc(F)c(CNc2nc(SCCN3CCOCC3)nc3c2cnn3CC(Cl)c2ccc(Br)cc2)c1 (stereo not given), the growth is reported as -12.3% (active). In the case of C/C(=N/O)c1ccc(NC(=O)CSc2nnc(-c3ccc(-c4nc5ccc(Cl)cc5[nH]4)cc3)o2)cc1, the growth is reported as 44% (inactive). Nc1cccc(-n2c(COc3ccc(I)cc3)nc3ccccc32)c1 was tested, and the growth was 118% (inactive) and 98% (inactive). COc1cc(-c2nc3ccc(C)cc3[nH]2)ccc1OCc1nnc(-c2ccc(Br)cc2)o1 was tested, and the growth was -34.8% (active). CC(=O)Nc1ccc(-c2cn(-c3cccc(C(=O)Nc4cc(CN5CCOCC5)cc(C(F)(F)F)c4)c3)nn2)cn1 was tested, and the growth was -54.3% (active). For COc1cc(/C=C/C(=O)c2ccccc2)ccc1Oc1nc(Nc2ccc(F)cc2)nc(N(C)C)n1, the growth was 20.5% (inactive). With Cc1cc(N=C2NC(=O)S/C2=C\c2ccc(F)cc2)n[nH]1 the growth was 1.74% (active). CC1[C@H]2[C@H](C[C@H]3[C@@H]4CC=C5c6sc(Nc7ccccc7F)nc6CC[C@]5(C)[C@H]4CC[C@@]32C)O[C@]12CC[C@@H](C)CO2 (stereo not given in full) was tested, and the growth was -41.9% (active). With COc1cccc(-c2c(C#N)c(-c3ccc(Cl)cc3)nc3n[nH]c(-c4ccc(Cl)cc4)c23)c1 the growth was 7.69% (active). COC[C@@H](CC(C)C)N=C1NC(=O)/C(=C/c2ccc3ncoc3c2)N1 was tested, and the growth was 1.03% (active). In the case of N/C(=N\c1nc2ccccc2s1)NC(=O)Nc1c(Cl)cccc1Cl, the growth is reported as 17.9% (inactive). In the case of COc1cc(OC)c2c3nc4cc(C)c(C)cc4nc3n(CCN(C)C)c2c1, the growth is reported as 52.9% (inactive). In the case of O=C(CNc1nc(-c2ccccc2)cs1)Nc1ccc([N+](=O)[O-])cc1Cl, the growth is reported as 21.9% (inactive). With Cc1ccc(CNC(=O)Cc2ccc3c(c2)CN(C2CCC(=O)NC2=O)C3=O)cc1 (stereo not given) the growth was -23.1% (active). O=C(c1ccc(Cl)cc1)C1[C@H](c2ccccc2Cl)[C@@H](c2ccccc2)NC12C(=O)Nc1ccc(Cl)cc12 (stereo not given in full) was tested, and the growth was -39.9% (active). COc1ccccc1[C@H]1C(C(=O)c2ccc(Cl)cc2)C2(N[C@@H]1c1ccccc1)C(=O)Nc1ccccc12 (stereo not given in full) was tested, and the growth was -29.6% (active). In the case of COc1ccc(C(=O)/C=C/c2cc(F)cc(C(F)(F)F)c2)cc1S(N)(=O)=O, the growth is reported as -4.63% (active). O=C(c1ccc(O)cc1)C1[C@H](c2ccc(Cl)cc2)[C@@H](c2ccccc2)NC12C(=O)Nc1ccccc12 (stereo not given in full) was tested, and the growth was -33.3% (active). In the case of O=C(Cn1nc(-c2ccccc2)ccc1=O)NN1C(=O)c2ccccc2C1=O, the growth is reported as 101% (inactive). With Cc1ccc(NC(=O)[C@]23CCC(C)(C)CC2C2=CCC4[C@@]5(C)C[C@@H](O)[C@H](O)[C@@](C)(CO)C5CC[C@@]4(C)[C@]2(C)CC3)cc1 (stereo not given in full) the growth was -15.4% (active). With C/C(=N\N=C\c1ccc(N(C)C)cc1)c1ccc2c(c1)Nc1ccccc1S2 the growth was 59.2% (inactive). With COc1ccc(C(=O)/C=C/c2ccc(OCc3ccc(F)cc3)c(OC)c2)cc1OC the growth was -5.63% (active). Nc1cc(-c2c[nH]c3ccc(Cl)cc23)nc2cc(-c3c[nH]c4ccccc34)nn12 was tested, and the growth was -18.2% (active). For N#Cc1c(-c2ccc(Cl)cc2)nc2n[nH]c(-c3ccc(Cl)cc3)c2c1-c1cccs1, the growth was 23.7% (inactive). In the case of O=C(N/C(=C1/OCCN1Cc1ccccc1)[P+](c1ccccc1)(c1ccccc1)c1ccccc1)c1ccccc1, the growth is reported as -13.1% (active). COc1c(F)ccc(C(=O)Nc2ccc3nc(NC(=O)C4CCCN(S(=O)(=O)c5ccc(C#N)cc5)C4)sc3c2)c1F (stereo not given) was tested, and the growth was 115% (inactive).
